The structures appear in SMILES notation. About 83,000 compounds went through this panel and 20% of them were active in at least one assay; those are over-represented in the sample as a whole.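 Negative percent growth values reflect cell death: -40 means 40% of the cells present at the start died, and -100 means all died.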 A number with no mark means an inactive call. The source made the active and inactive calls. Rule for the calls: active = growth percent below 10; inactive = the rest.

What all share (experiment): NCI-60 one-dose screen, 48 h (100 = growth as untreated, 0 = no growth, -100 = all killed)
The test system of one assay is HT29 colon. The note with it: 10 µM.
For a further assay, the system named is SNB-75 CNS. The note with it: 10 µM.
Another assay has as its system U251 CNS. Conditions: 10 µM.
For the next assay, the system named is PC-3 prostate. The note with it: 10 µM.
For the next assay, the system named is SK-MEL-5 melanoma. Conditions: 10 µM.
The next assay relates to UACC-62 melanoma. The note with it: 10 µM unless noted.
The next assay concerns LOX IMVI melanoma. The note with it: 10 µM.
The next assay deals with SK-MEL-28 melanoma. Conditions: 10 µM.
For another assay, the system named is SNB-19 CNS. The note with it: 10 µM.

For the compound `CC(C)NC(=O)OCc1c(COC(=O)NC(C)C)c(-c2ccc(Cl)c(Cl)c2)n2c1SCC2`, the growth was 62.1% with HT29 colon; 27.8% in the assay on SNB-75 CNS; 43.3% with U251 CNS; 61.3% with PC-3 prostate; 67.7% in the assay with SK-MEL-5 melanoma; -19.3% (active) in the assay with UACC-62 melanoma. In addition, the figures for the growth in the assay with LOX IMVI melanoma and in the assay with SK-MEL-28 melanoma were 19.1% and 92.8%, respectively.

Regarding `O=C(O)/C=C/c1ccc2c(c1)CCC2`, the growth in the assay on HT29 colon was 104%; in the assay with SNB-75 CNS, 100%; in the assay on SNB-19 CNS, 105%; in the assay on U251 CNS it was 99.3%; with PC-3 prostate, 103%; in the assay on SK-MEL-5 melanoma, 105%. Also, the growth is 103% in the assay on UACC-62 melanoma, 102% in the assay on LOX IMVI melanoma and 104% in the assay with SK-MEL-28 melanoma.

As to `O=C(O)CNC(=O)c1ccccc1`, in the assay with U251 CNS, the growth is 96.6%.

For `O=C1Cc2ccccc2C(=O)O1`, the growth in the assay with HT29 colon was 109%; in the assay on SNB-75 CNS, 95.8%; in the assay on SNB-19 CNS, 103%; in the assay on U251 CNS, 104%; in the assay with SK-MEL-5 melanoma, 105%; with UACC-62 melanoma, 106%. In addition, the growth in the assay with LOX IMVI melanoma was 102%; in the assay on SK-MEL-28 melanoma, 106%.

For the compound `Nc1nc(N)c2cc(S(=O)(=O)c3cccc(C(F)(F)F)c3)ccc2n1`, the growth in the assay on HT29 colon was 22.9%; in the assay on SNB-19 CNS, 43.6%; in the assay on U251 CNS, 32.2%; in the assay with PC-3 prostate, 39.6%; with SK-MEL-5 melanoma, 28.3%; in the assay on UACC-62 melanoma, 32.5%. The growth in the assay on LOX IMVI melanoma is 28.6%; with SK-MEL-28 melanoma, 69.9%.

In the case of `Cc1ccc(S(=O)(=O)O)c(C)c1`, the growth is 103% with HT29 colon; 82.8% in the assay on SNB-75 CNS; 109% in the assay with SNB-19 CNS; 97.1% with U251 CNS; 105% in the assay on SK-MEL-5 melanoma; 120% in the assay on UACC-62 melanoma. The growth with LOX IMVI melanoma was 95.3%; in the assay with SK-MEL-28 melanoma, 106%.

Regarding `Cc1cc2nc(CC(=O)c3ccccc3)c(=O)[nH]c2cc1C`, the growth is 97.5% in the assay with HT29 colon; 117% with SNB-75 CNS; 95.4% with U251 CNS; 96.1% in the assay on SK-MEL-5 melanoma; 74.9% with UACC-62 melanoma; 96.2% in the assay with LOX IMVI melanoma. For the same compound, the growth in the assay on SK-MEL-28 melanoma is 109%.

In the case of `O=C(O)C(c1ccccc1)C(O)c1ccccc1` (stereo unspecified), the growth in the assay with HT29 colon is 96.5%; in the assay with SNB-75 CNS, 96.6%; in the assay with SNB-19 CNS it was 103%; in the assay with U251 CNS, 91.9%; with PC-3 prostate, 92.6%; with SK-MEL-5 melanoma, 94%. The results for the growth in the assay with UACC-62 melanoma, in the assay with LOX IMVI melanoma and in the assay on SK-MEL-28 melanoma were 93.6%, 102% and 103%, respectively.

For the compound `C=C[Si](OC(C)=O)(OC(C)=O)OC(C)=O`, the growth with SNB-75 CNS is 95.5%; in the assay on SNB-19 CNS it was 109%; with U251 CNS, 100%; with PC-3 prostate, 91.6%; in the assay with SK-MEL-5 melanoma, 104%; in the assay with UACC-62 melanoma, 116%. For the same compound, the results for the growth in the assay on LOX IMVI melanoma and with SK-MEL-28 melanoma were 98.4% and 104%, respectively.

On to `COc1ccc(OC)c(/C=C2\CCc3ccccc3C2=O)c1`, for which the growth is 12.8% in the assay on HT29 colon; 17.4% in the assay with SNB-75 CNS; 38.6% in the assay with SNB-19 CNS; 47.6% in the assay with PC-3 prostate; 52.9% with SK-MEL-5 melanoma; 43.5% in the assay on UACC-62 melanoma. Also, the growth is 35.6% in the assay on LOX IMVI melanoma and 64.9% with SK-MEL-28 melanoma.

For the compound `CC(=O)OC(C(=O)O)c1ccccc1` (stereo unspecified), the growth is 104% in the assay with HT29 colon; 116% in the assay with SNB-75 CNS; 115% in the assay on SNB-19 CNS; 109% in the assay on U251 CNS; 91% with PC-3 prostate; 105% in the assay with SK-MEL-5 melanoma. The growth in the assay on UACC-62 melanoma was 112%; in the assay on LOX IMVI melanoma, 105%; in the assay on SK-MEL-28 melanoma, 119%.

In the case of `CC(C)CCCC(=O)O`, the growth with HT29 colon was 104%; with SNB-75 CNS it was 95.4%; with SNB-19 CNS, 101%; in the assay on U251 CNS, 103%; in the assay on PC-3 prostate, 94.8%; with SK-MEL-5 melanoma it was 97.2%. For the same compound, the growth in the assay with UACC-62 melanoma is 107%; with LOX IMVI melanoma it was 105%; in the assay with SK-MEL-28 melanoma, 99%.

Turning to `O=C(/C=C/C(=O)c1ccccc1)c1ccccc1`, the growth with SNB-75 CNS is 104%; in the assay on SNB-19 CNS, 109%; in the assay with U251 CNS, 93.6%; with PC-3 prostate, 125%; in the assay on SK-MEL-5 melanoma, 105%; in the assay on UACC-62 melanoma, 93.4%. In addition, the growth in the assay on LOX IMVI melanoma was 92.1%; in the assay on SK-MEL-28 melanoma, 117%.

On to `CCN1C(=O)/C(=C/C=C/N(C)c2ccccc2)SC1=S`, for which the growth in the assay on HT29 colon was 90.4%; in the assay on SNB-19 CNS it was 94.1%; in the assay on U251 CNS it was 85.5%; in the assay on SK-MEL-5 melanoma it was 87.5%; with UACC-62 melanoma it was 91.3%; with LOX IMVI melanoma, 91.5%. The growth in the assay on SK-MEL-28 melanoma is 94.6%.

Consider `CC(C)=CC(=O)OC(=O)C=C(C)C`, for which the growth in the assay with SNB-75 CNS is 90.3%; in the assay with SNB-19 CNS, 104%; with U251 CNS it was 102%; in the assay with PC-3 prostate, 98.4%; with SK-MEL-5 melanoma it was 98.8%; in the assay with UACC-62 melanoma, 98.2%. Further, the growth in the assay on LOX IMVI melanoma is 109%.

`COc1cccc(Sc2ccc([N+](=O)[O-])c3no[n+]([O-])c23)c1`: the growth was 30.2% in the assay on HT29 colon; 31.8% in the assay on SNB-75 CNS; 83.3% with SNB-19 CNS; 59.4% in the assay on PC-3 prostate; 88.9% in the assay with SK-MEL-5 melanoma; 53.2% in the assay with UACC-62 melanoma. The growth in the assay with LOX IMVI melanoma is 28.9%; in the assay with SK-MEL-28 melanoma, 55%.

As to `S=c1nn[nH]c2ccccc12`, the growth is 112% with HT29 colon; 96.4% with SNB-75 CNS; 95.9% in the assay with SNB-19 CNS; 103% in the assay on U251 CNS; 98.1% in the assay with PC-3 prostate; 97.9% with SK-MEL-5 melanoma. The growth with UACC-62 melanoma was 99.2%; in the assay on LOX IMVI melanoma, 93.6%; with SK-MEL-28 melanoma, 126%.

For the origin of these results see PubChem BioAssay (NCI).
